The nature of assay [1]: compounds binding Alexa647 anti-His antibody – biochemical, small-molecule microarray, 635 nm fluorescence, artefact control for SMM control protein annotation, primary screen (AID 1128).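 Further: score merges feature fluorescence with signal-to-noise for each printed compound spot.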 The conditions noted are these: higher = more signal.
In assay [2] the test system is Human papillomavirus type 1a E7 protein (residues 1-88). Briefly: HPV1a E7 small-molecule binders, primary screen, biochemical, small-molecule microarray, residues 1-88, 635 nm (AID 1129). The conditions noted are these: small-molecule microarray binding, fluorescence 635 nm; higher = more signal.
Assay [3] deals with Focal adhesion kinase 1 (Homo sapiens) (UniProt Q05397). Description: PTK2 protein binding on printed compound slides – biochemical, small-molecule microarray, 635/667 nm fluorescence, BSA, DTT, primary screen (AID 1130).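 Further: composite of spot emission at 667 nm and signal to noise over triplicate slides.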 The conditions noted are these: 635 nm fluorescence, higher = more signal.
Assay [4] concerns Fibrinogen (Alexa647-labelled). Briefly: Alexa647-fibrinogen binding to printed small molecules – biochemical, small-molecule microarray, 635/667 nm fluorescence, artefact control for SMM control-protein annotation, profiling panel (AID 1131).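 Further: z-score merges 667 nm fluorescence with per-spot signal-to-noise over triplicate slides.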 The conditions noted are these: fibrinogen-A647 binding fluorescence, higher = more signal.
The target of assay [5] is Follistatin (Homo sapiens) (UniProt P19883). Briefly: FST protein binding to printed compounds – biochemical, small-molecule microarray, 635/667 nm fluorescence, primary screen (AID 1132). The conditions noted are these: 635 nm fluorescence, higher = more signal.
In assay [6] the target is Fibroblast growth factor 2 (Homo sapiens) (UniProt P09038). Description: basic fibroblast growth factor binding to printed compounds – biochemical, small-molecule microarray, 635/667 nm fluorescence, primary screen (AID 1133). The conditions noted are these: FGF2, fluorescence 635/667, higher = more signal.
Assay [7] in a line: JC-1 mitochondrial potential readout, lung cancer cells – cell-based, A549, JC-1 fluorescence, basal, 24 h, 100 nL, profiling panel (AID 1138).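 Further: A549 lung adenocarcinoma cells under basal conditions with no added stimulus; test concentration not given here.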 The conditions noted are these: higher = more signal.
Another assay concerns Lefty1. Description: Lefty1 protein binding to printed compounds – biochemical, small-molecule microarray, 635/667 nm fluorescence, primary screen (AID 1139). The conditions noted are these: fluorescence 635/667, higher = more signal.
For assay [8], the system named is wheat germ agglutinin (Triticum aestivum), Alexa647-labelled. Briefly: Alexa647-WGA lectin binding to printed small molecules – biochemical, small-molecule microarray, 635/667 nm fluorescence, artefact control for SMM control-protein annotation, profiling panel (AID 1140).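 Further: score merges 667 nm feature emission with signal to noise over triplicate slides.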 The conditions noted are these: WGA-A647 binding, 635 nm fluorescence, higher = more signal.

Assay [9] addresses Luciferin 4-monooxygenase (Photinus pyralis) (UniProt P08659). Briefly: inhibition of purified Photinus pyralis luciferase – biochemical, luminescence, purified enzyme, 2006 set, primary screen (AID 1141).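 Further: cell-free assay with purified firefly luciferase at 100 ng per well in PBS; test concentration not given here.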 The conditions noted are these: purified firefly luciferase, SteadyGlo luminescence, 30 min; higher = more signal, called active from +8 up or from −8 down.
Assay [10] deals with Wnt5a (protein binding on small-molecule microarray). Description: small molecules binding Wnt5a protein – biophysical, small-molecule microarray, 635/667 nm fluorescence, primary screen (AID 1142).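 Further: fluorescence read at 667 nm with signal to noise per printed feature.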 The conditions noted are these: 635 nm fluorescence, higher = more signal.
Assay [11] can be described thus: ATP-based viability of Huh7 replicon cells – cell-based, CellTiter-Glo luminescence, basal, 48 h, cytotoxicity control for HCV replication inhibitor project, primary screen (AID 1143).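 Further: Huh7 hepatoma cells carrying a hepatitis C replication reporter with no stimulus; test concentration not given here.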 The conditions noted are these: higher = more signal, called active from +8 up or from −8 down. (Replicon systems follow genome replication, usually without infectious particles.)
Assay [12] is described as follows: Pseudomonas biofilm growth suppression – PAO1 strain, BacTiter-Glo luminescence, LB-PBS, primary screen (AID 1144). The conditions noted are these: P. aeruginosa PAO1 biofilm, 12 h, higher = more signal.
Assay [13] in a line: basal CRE-LacZ reporter activity in PC12 – cell-based, unstimulated, primary screen (AID 1145). The conditions noted are these: no forskolin, luminescence, 4.5 h, higher = more signal, called active from +8 up or from −8 down.
A short description of assay [14]: forskolin-driven CRE-LacZ activity in PC12 – cell-based, CRE-LacZ reporter, forskolin-stimulated, primary screen (AID 1146).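 Further: PC12 cells with 6xCRE LacZ reporter stimulated by forskolin 10 µM; beta-galactosidase reporter signal reflecting CREB driven transcription.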 The conditions noted are these: luminescence, 4.5 h, higher = more signal, called active from +8 up or from −8 down.
Assay [15] deals with Streptavidin (Streptomyces avidinii) (UniProt P22629). Description: compounds binding control protein streptavidin – biophysical, small-molecule microarray, 635/667 nm fluorescence, artefact control for SMM compound annotation, primary screen (AID 1147).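 Further: signal reflects streptavidin binding to arrayed compounds as a control protein.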 The conditions noted are these: higher = more signal.
The nature of assay [16]: probe aInhba binding on compound microarray – biochemical, small-molecule microarray, 635/667 nm fluorescence, primary screen (AID 1148).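 Further: score merges 667nm spot fluorescence with signal-to-noise for antibody binding to printed compounds.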 The conditions noted are these: higher = more signal.
The target in assay [17] is Torsin-1A (Homo sapiens) (UniProt O14656). Description: TOR1A wild-type binding on microarray – cell lysate, small-molecule microarray, lysate, 635/667 nm, primary screen (AID 1149). The conditions noted are these: COS7 hTOR1A-WT lysate, 635 nm fluorescence, higher = more signal.
For assay [18] the target is unchanged. Briefly: torsin A mutant lysate binding on microarrays – cell lysate, small-molecule microarray, COS7 lysate, 635/667 nm fluorescence, primary screen (AID 1150).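 Further: score pools 667 nm emission and signal to noise measuring lysate protein binding.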 The conditions noted are these: COS7 hTOR1A mutant lysate, 635 nm fluorescence, higher = more signal.
The test system of assay [19] is Sonic hedgehog protein (Shh). Briefly: Sonic hedgehog microarray binding compounds – biochemical, small-molecule microarray, 635/667 nm fluorescence, primary screen (AID 1151).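 Further: Shh protein binding to compounds spotted on small-molecule microarray slides; score combines spot fluorescence intensity with signal-to-noise across triplicate slides.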 The conditions noted are these: 635 nm fluorescence, higher = more signal.

Active and inactive are the calls of the source. Unless noted, how the calls were made is not given here.

Focal adhesion kinase 1 (Homo sapiens), sequence (Q05397 whole entry, looked up): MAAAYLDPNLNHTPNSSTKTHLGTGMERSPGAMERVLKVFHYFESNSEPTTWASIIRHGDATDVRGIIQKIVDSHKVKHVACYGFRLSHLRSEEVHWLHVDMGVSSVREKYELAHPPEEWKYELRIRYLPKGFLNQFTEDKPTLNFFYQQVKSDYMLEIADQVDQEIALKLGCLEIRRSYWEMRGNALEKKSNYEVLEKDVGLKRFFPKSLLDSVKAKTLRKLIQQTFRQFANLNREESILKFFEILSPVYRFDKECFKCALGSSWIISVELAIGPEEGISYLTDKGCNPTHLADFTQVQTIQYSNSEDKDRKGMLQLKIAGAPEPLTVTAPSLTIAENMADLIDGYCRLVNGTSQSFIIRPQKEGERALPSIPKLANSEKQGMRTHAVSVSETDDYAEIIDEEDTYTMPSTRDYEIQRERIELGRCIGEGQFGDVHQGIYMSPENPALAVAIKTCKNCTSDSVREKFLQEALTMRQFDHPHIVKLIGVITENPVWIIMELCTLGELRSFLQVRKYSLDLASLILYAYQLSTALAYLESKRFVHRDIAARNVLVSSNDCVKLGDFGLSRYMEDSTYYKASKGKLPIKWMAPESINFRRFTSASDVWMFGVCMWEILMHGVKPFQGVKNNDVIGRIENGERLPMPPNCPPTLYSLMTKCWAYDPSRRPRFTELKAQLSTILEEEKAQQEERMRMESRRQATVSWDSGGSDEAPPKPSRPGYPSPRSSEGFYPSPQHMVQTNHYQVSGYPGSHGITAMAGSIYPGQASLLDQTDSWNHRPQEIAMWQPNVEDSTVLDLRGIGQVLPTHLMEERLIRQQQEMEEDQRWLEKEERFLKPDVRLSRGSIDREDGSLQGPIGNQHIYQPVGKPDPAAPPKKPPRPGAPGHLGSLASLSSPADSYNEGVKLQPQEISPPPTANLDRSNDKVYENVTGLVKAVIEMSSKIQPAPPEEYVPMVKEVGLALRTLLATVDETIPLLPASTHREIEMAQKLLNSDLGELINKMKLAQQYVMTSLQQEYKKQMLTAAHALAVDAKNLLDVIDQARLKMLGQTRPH
Streptavidin (Streptomyces avidinii), sequence (P22629 whole entry, looked up): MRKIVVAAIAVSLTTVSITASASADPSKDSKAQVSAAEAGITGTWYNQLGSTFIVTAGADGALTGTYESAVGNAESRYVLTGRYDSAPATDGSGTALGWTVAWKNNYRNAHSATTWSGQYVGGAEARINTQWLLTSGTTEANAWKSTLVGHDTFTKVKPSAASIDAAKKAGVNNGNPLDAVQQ
Torsin-1A (Homo sapiens), sequence (O14656 whole entry, looked up): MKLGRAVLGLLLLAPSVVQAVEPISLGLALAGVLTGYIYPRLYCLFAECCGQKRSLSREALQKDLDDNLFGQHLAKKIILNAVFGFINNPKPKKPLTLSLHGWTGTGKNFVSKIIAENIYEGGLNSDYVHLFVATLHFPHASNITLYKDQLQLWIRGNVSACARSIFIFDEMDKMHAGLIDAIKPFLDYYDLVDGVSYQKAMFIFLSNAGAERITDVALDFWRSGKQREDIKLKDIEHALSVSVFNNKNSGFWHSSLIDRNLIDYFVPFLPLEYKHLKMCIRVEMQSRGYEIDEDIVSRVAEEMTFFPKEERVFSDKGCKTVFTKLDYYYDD
Fibroblast growth factor 2 (Homo sapiens), sequence (P09038 whole entry, looked up): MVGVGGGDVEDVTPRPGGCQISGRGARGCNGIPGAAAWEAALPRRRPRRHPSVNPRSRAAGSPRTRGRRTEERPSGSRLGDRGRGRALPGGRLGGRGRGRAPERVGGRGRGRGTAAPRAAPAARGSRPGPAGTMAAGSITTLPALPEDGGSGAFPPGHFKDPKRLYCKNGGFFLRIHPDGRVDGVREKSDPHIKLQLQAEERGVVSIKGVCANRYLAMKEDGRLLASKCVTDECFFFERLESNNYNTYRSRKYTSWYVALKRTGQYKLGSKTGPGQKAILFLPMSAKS
Luciferin 4-monooxygenase (Photinus pyralis), sequence (P08659 whole entry, looked up): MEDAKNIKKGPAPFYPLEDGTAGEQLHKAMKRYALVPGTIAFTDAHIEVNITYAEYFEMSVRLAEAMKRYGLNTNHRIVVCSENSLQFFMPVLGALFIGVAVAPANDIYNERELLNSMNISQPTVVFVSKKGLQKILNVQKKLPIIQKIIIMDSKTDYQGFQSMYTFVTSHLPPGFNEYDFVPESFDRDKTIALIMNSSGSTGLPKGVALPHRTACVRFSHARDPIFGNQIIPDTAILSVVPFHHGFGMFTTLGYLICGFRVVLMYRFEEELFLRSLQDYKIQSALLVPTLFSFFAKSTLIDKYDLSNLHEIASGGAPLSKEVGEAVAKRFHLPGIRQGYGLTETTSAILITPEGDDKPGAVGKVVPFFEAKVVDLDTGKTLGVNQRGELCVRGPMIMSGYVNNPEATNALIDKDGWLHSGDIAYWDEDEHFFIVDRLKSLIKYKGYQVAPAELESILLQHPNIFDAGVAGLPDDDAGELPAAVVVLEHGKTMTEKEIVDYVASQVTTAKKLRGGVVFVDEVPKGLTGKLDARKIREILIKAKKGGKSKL
Follistatin (Homo sapiens), sequence (P19883 whole entry, looked up): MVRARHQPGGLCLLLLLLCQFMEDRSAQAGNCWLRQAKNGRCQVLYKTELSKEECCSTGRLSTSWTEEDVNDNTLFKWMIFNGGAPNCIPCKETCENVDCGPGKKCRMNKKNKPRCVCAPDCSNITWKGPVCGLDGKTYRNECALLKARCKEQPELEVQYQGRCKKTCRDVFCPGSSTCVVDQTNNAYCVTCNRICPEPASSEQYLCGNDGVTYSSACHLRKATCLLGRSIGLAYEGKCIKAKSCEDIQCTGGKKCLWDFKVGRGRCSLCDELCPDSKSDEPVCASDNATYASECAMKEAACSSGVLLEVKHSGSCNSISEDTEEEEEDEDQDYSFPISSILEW

Take `O=C1O[C@H](c2ccccc2)[C@H](c2ccccc2)N2[C@H]1[C@@H](C(=O)N1CCCCCCC1)[C@]1(C(=O)Nc3ccc(C#CCCO)cc31)[C@H]2c1ccc(O)cc1`: the composite z-score in assay [1] was 2.12; in assay [2] it was 1.32; in assay [3], 4.55; in [4] it was 0.967; in assay [5], 1.56; in assay [6], 1.71. Further, the composite z-score in the assay with Lefty1 came out at 1.85; in assay [8], 1.68; in assay [10], 2.43; in assay [15], 3.86; in assay [16] it was 1.84; with Torsin-1A (Homo sapiens) [17], 3.62. Besides, the composite z-score with Torsin-1A (Homo sapiens) [18] was 3.34; in [19], 2.36. Also, the z-score in [7] was 0.889; in assay [9], 0.628 (inactive); in assay [11], -1.76 (inactive); in [12], -0.575 (inactive); in [13], -0.438 (inactive); in assay [14] it was -1.23 (inactive).
Turning to `CCOC(=O)C[C@H]1[C@H](OC(=O)c2ccccc2-c2ccccc2)[C@@H](NC(=O)CC(C)C)c2cc(OCCCO)ccc2N1C(=O)c1ccccc1`, the composite z-score is -0.229 in [1]; 0.0447 in assay [2]; -0.0647 in assay [3]; 0.24 in assay [4]; 1.01 in [5]; 0.583 in assay [6]. Further, the composite z-score in the assay on Lefty1 was 1.01; in assay [8], -0.0988; in [10], 0.167; in assay [15] it was -0.31; in assay [16], -0.0178; in the assay with Torsin-1A (Homo sapiens) [17], -0.278. Moreover, the composite z-score with Torsin-1A (Homo sapiens) [18] was -0.161; in assay [19] it was 1.51. The z-score in [7] is -0.154; in assay [9], 0.914 (inactive); in assay [11] it was -0.715 (inactive); in assay [12] it was -0.829 (inactive); in assay [13] it was 1.94 (inactive); in assay [14] it was -0.103 (inactive).
For `CC(C)N1C(=O)[C@@]2(Cc3ccccc31)c1ccccc1C(=O)N(Cc1ccccc1C(F)(F)F)[C@H]2c1ccc(CO)cc1`, the composite z-score in assay [1] is 0.175; in [2], 0.174; in assay [3] it was 0.368; in [4], -0.0628; in assay [5], 0.902; in [6], 1.18. Further, the composite z-score with Lefty1 was 0.76; in assay [8], -0.203; in assay [10] it was 0.15; in assay [15], -0.0569; in assay [16], 0.46; in the assay with Torsin-1A (Homo sapiens) [17], -0.375. Further, the composite z-score with Torsin-1A (Homo sapiens) [18] was -0.139; in assay [19] it was 0.376. Also, the z-score in [7] is -0.602; in assay [9], -0.301 (inactive); in [11], -0.222 (inactive); in assay [12], -0.121 (inactive); in assay [13], 0.155 (inactive); in assay [14] it was 0.176 (inactive).
Turning to `COc1ccc([Si](C)(C)[C@@H]2[C@@H](CC(=O)N3Cc4ccccc4C[C@H]3CO)O[C@]3(C(=O)N(Cc4ccc(I)cc4)c4ccccc43)[C@H]2C)cc1`, the composite z-score in assay [1] was 0.521; in assay [2] it was 0.963; in assay [3], 0.0916; in assay [4], 0.838; in [5], 1.59; in [6], 1.65. Moreover, the composite z-score in the assay on Lefty1 was 1.58; in [8], 0.373; in assay [10] it was 0.206; in assay [15] it was 0.143; in assay [16], -0.101; with Torsin-1A (Homo sapiens) [17], 0.211. For the same compound, the figures for the composite z-score (in the assay with Torsin-1A (Homo sapiens) [18]; in assay [19]) were 0.204 and 1.94, respectively. Further, the z-score in assay [7] is -0.26; in assay [9], 0.798 (inactive); in assay [11], -6.3 (inactive); in assay [12], 0.199 (inactive); in assay [13], -0.477 (inactive); in [14] it was 0.0658 (inactive).
As for `COCCCNC(=O)[C@@]1(CCC(=O)OC(C)(C)C)N=C(c2ccc(OCCCO)cc2)O[C@H]1c1ccccc1`, the composite z-score came out at 2.41 in [1]; 1.22 in assay [2]; 0.0039 in assay [3]; 0.986 in assay [4]; 1.36 in assay [5]; 0.295 in assay [6]. Further, the composite z-score in the assay on Lefty1 was -0.568; in assay [8], 0.597; in [10], 0.581; in [15], 0.471; in assay [16], 0.113; with Torsin-1A (Homo sapiens) [17], 0.725. Also, the composite z-score in the assay with Torsin-1A (Homo sapiens) [18] was 1.12; in assay [19] it was -0.119. Besides, the z-score is 1.42 in assay [7]; -0.173 (inactive) in assay [9]; 0.0272 (inactive) in [11]; -0.029 (inactive) in [12]; -1.29 (inactive) in assay [13]; -0.391 (inactive) in assay [14].

(Values after PubChem BioAssay.)
